Active and inactive are the calls of the source. Unless noted, no rule for the calls is given here.
Tests used:
[1] = system: XIP peptide (Xip251-270) binding; test: XIP fragment 251-270 binding compounds – biochemical, small-molecule microarray, fluorescence 635/667 nm, 0.1 µg/mL protein, primary screen (AID 1182); conditions: fluorescent protein binding, 635 nm, higher = more signal, called active from +8 up or from −8 down
[2] = system: XIP peptide (Xip251-270); test: compounds binding XIP fragment 251-270 – biochemical, small-molecule microarray, fluorescence 635/667 nm, 0.5 µg/mL protein, primary screen (AID 1183); conditions: fluorescence 635 nm, higher = more signal
[3] = blood-stage malaria parasite viability loss – strain 3D7, DAPI fluorescence, 100 nL, primary screen (AID 1184);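 also: parasites grown inside human red blood cells in medium with human serum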; conditions: P. falciparum 3D7 growth, 3 d, higher = more signal
[4] = molecular target: Homeobox protein Hox-A13 (Mus musculus) (UniProt Q62424); test: disruptors of Hoxa13 oligonucleotide interaction – biochemical, fluorescence polarization, labeled oligonucleotide, primary screen (AID 1185); conditions: Hoxa13:DNA binding, 15 min, higher = more signal, called active from +8 up or from −8 down
[5] = blockers of DNA damage checkpoint Chk1 activation – imaging, HeLa, hydroxyurea, phospho-Chk1 antibody, percent positive cells, primary screen (AID 1186); conditions: hydroxyurea-induced phospho-Chk1 immunofluorescence imaging, higher = more signal
[6] = blockers of DNA damage checkpoint Chk1 activation – imaging, HeLa, hydroxyurea, phospho-Chk1 nuclear intensity, primary screen (AID 1187); conditions: hydroxyurea-induced phospho-Chk1 immunofluorescence imaging, higher = more signal

Homeobox protein Hox-A13 (Mus musculus), sequence (Q62424 whole entry, looked up): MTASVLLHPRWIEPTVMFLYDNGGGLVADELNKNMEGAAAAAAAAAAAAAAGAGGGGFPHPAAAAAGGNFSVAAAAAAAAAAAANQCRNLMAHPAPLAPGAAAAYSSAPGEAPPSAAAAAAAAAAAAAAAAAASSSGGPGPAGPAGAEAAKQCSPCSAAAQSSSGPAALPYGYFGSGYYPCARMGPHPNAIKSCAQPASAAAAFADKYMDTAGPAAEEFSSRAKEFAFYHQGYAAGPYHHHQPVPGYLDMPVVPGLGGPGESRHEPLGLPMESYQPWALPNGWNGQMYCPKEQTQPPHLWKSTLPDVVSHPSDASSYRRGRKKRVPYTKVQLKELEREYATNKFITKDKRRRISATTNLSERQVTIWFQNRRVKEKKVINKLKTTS

COC(=O)C/C=C/C[C@]1(O)C(=O)N(C)c2ccccc21
composite z-score [1]: 0.0625 (inactive)
composite z-score [2]: 0.804
z-score [3]: -0.306
z-score [4]: -1.32 (inactive)
z-score [5]: -0.866 (inactive)
z-score [6]: -0.467 (inactive)

CN(C)C(=O)[C@@]1(Cc2ccccc2)N=C(c2ccc(OCCCO)cc2)O[C@H]1c1ccccc1
composite z-score [1]: 1.66 (inactive)
composite z-score [2]: 0.444
z-score [3]: -1.58
z-score [4]: -6.14 (inactive)
z-score [5]: -0.499 (inactive)
z-score [6]: -0.304 (inactive)

O=C1OCCC=C[C@H]2OC34C=CCN(Cn5nnc6ccccc65)C(=O)[C@H]3N(CCCO)C(=O)[C@@H]4C12 (stereo partly drawn)
composite z-score [1]: 2.05 (inactive)
composite z-score [2]: -0.308
z-score [3]: -1.82
z-score [4]: -3.33 (inactive)
z-score [5]: -0.628 (inactive)
z-score [6]: -0.609 (inactive)

C=C(COC)/C(=C/C[C@H](OC(=O)c1ccncc1)c1ccccc1OCCO)c1cc(C(=O)OC)ccc1OC
composite z-score [1]: 0.0249 (inactive)
composite z-score [2]: 0.12
z-score [3]: -2.95
z-score [4]: -4.91 (inactive)
z-score [5]: 0.127 (inactive)
z-score [6]: 0.0857 (inactive)

COc1ccccc1CN1C(=O)c2ccccc2[C@](Cc2ccccc2I)(C(=O)O)[C@@H]1c1ccc(CO)cc1
composite z-score [1]: 0.382 (inactive)
composite z-score [2]: 0.798
z-score [3]: -0.0897
z-score [4]: -5.51 (inactive)
z-score [5]: -0.138 (inactive)
z-score [6]: 0.142 (inactive)

COCCOC(=O)N1C(=O)[C@@]2(c3cc(C#CCC(C(=O)OC)C(=O)OC)ccc31)[C@H](c1ccc(OCCO)cc1)N1[C@H](c3ccccc3)[C@H](c3ccccc3)OC(=O)[C@H]1[C@@H]2C(=O)N1CCc2cc(OC)c(OC)cc2C1
composite z-score [1]: 1.24 (inactive)
composite z-score [2]: 0.727
z-score [3]: -2
z-score [4]: 2.86 (inactive)
z-score [5]: -0.0277 (inactive)
z-score [6]: 0.246 (inactive)

Cc1ccc(S[C@]2(C(=O)NC(C)C)CC(=O)N(Cc3cc(C(F)(F)F)cc(C(F)(F)F)c3)[C@@H]2c2ccc(CO)cc2)cc1
composite z-score [1]: 0.706 (inactive)
composite z-score [2]: 0.49
z-score [3]: -0.938
z-score [4]: -2.62 (inactive)
z-score [5]: 0.0619 (inactive)
z-score [6]: 0.116 (inactive)

CCOC(=O)C=Cc1cccc(C)c1O
composite z-score [1]: 2.79 (inactive)
composite z-score [2]: 0.159
z-score [3]: -1.44
z-score [4]: 0.534 (inactive)
z-score [5]: -0.193 (inactive)
z-score [6]: 0.0058 (inactive)

C=C(/C(=C/C[C@H](OC(C)=O)c1ccc(CO)o1)c1cnc2ccccc2c1)C(C)C
composite z-score [1]: 0.0103 (inactive)
composite z-score [2]: 0.769
z-score [3]: -1.14
z-score [4]: -6.46 (inactive)
z-score [5]: -0.136 (inactive)
z-score [6]: 0.181 (inactive)

C=C[C@@H](OC)[C@H](OC(=O)Nc1ccc(OC)cc1)c1ccc(O)c(F)c1
composite z-score [1]: 0.65 (inactive)
composite z-score [2]: 0.741
z-score [3]: -0.825
z-score [4]: -2.8 (inactive)
z-score [5]: -0.528 (inactive)
z-score [6]: -1.17 (inactive)

O=C1C2C=CC(C(O)c3ccco3)N(Nc3ccccc3F)C2C(=O)N1c1ccccc1 (stereo not drawn)
composite z-score [1]: 0.36 (inactive)
composite z-score [2]: -0.139
z-score [3]: 1.09
z-score [4]: -1.61 (inactive)
z-score [5]: 0.456 (inactive)
z-score [6]: 0.257 (inactive)

COc1cc(OC)c(C(O)C2C=CC3C(=O)N(Cc4ccccc4)C(=O)C3N2n2cnnc2)cc1Br (stereo not drawn)
composite z-score [1]: 0.236 (inactive)
composite z-score [2]: 0.0481
z-score [3]: -0.976
z-score [4]: 0.767 (inactive)
z-score [5]: 0.0176 (inactive)
z-score [6]: 0.301 (inactive)

O=C1C2C=CC(C(O)C3CC=CCC3)N(Nc3ccccc3)C2C(=O)N1c1ccccc1 (stereo not drawn)
composite z-score [1]: 0.767 (inactive)
composite z-score [2]: 0.748
z-score [3]: -0.653
z-score [4]: -3.25 (inactive)
z-score [5]: 0.639 (inactive)
z-score [6]: 0.201 (inactive)

C=CCN1Cc2ccccc2[C@@H]2OC(c3ccc(OCCCO)cc3)=N[C@]2(CC=C)C1=O
composite z-score [1]: 0.887 (inactive)
composite z-score [2]: 0.794
z-score [3]: -2.08
z-score [4]: -1.62 (inactive)
z-score [5]: -0.675 (inactive)
z-score [6]: -1.39 (inactive)

O=C(O)[C@@H]1[C@@H]2C(=O)N(c3ccccc3)C(=O)[C@@H]2C[C@@H]1Sc1ccccc1
composite z-score [1]: -0.213 (inactive)
composite z-score [2]: 0.463
z-score [3]: 0.0183
z-score [4]: -2.65 (inactive)
z-score [5]: 0.701 (inactive)
z-score [6]: -0.162 (inactive)

CCCCCN1CC=CC23O[C@@H]4C=CCCOC(=O)C4[C@H]2C(=O)N(CCCCCCO)[C@@H]3C1=O (stereo partly drawn)
composite z-score [1]: 0.592 (inactive)
composite z-score [2]: -0.199
z-score [3]: -0.103
z-score [4]: -4.59 (inactive)
z-score [5]: -0.0991 (inactive)
z-score [6]: 0.155 (inactive)

COCCOC(=O)N1C(=O)[C@@]2(c3cc(C#CCCO)ccc31)[C@H](c1ccc(OCCO)cc1)N1[C@H](c3ccccc3)[C@H](c3ccccc3)OC(=O)[C@H]1[C@@H]2C(=O)Nc1nc2ccccc2s1
composite z-score [1]: 0.514 (inactive)
composite z-score [2]: 0.509
z-score [3]: 0.335
z-score [4]: 0.838 (inactive)
z-score [5]: -0.0639 (inactive)
z-score [6]: -0.355 (inactive)

[N-]=[N+]=Nc1ccccc1C[C@]1(C(=O)NCC(O)CO)COC(c2ccc(OCCCO)cc2)=N1 (stereo partly drawn)
composite z-score [1]: -0.0462 (inactive)
composite z-score [2]: 0.106
z-score [3]: -1.57
z-score [4]: -6.04 (inactive)
z-score [5]: 0.0856 (inactive)
z-score [6]: 0.636 (inactive)

Source: PubChem BioAssay
